Hit rate of the full screen: of about 1,100 compounds, about 70 (6%) were called active. Another 22% or so got no clear call; they are omitted. The call rests on the fitted dose curve; in most records, active means well fitted curve in the direction sought with a large enough effect; inconclusive means small, poorly fitted or top-dose-only effect, or another doubt; inactive means no such curve, though single readings can be large or run the other way. For the sample, actives were picked, then their nearest neighbours and some compounds at random.
On the % scale 0 is the no-effect control and ±100 the full control effect; potency means the concentration at half of the fitted maximal effect.

The target of the assay is Polyunsaturated fatty acid lipoxygenase ALOX12 (Homo sapiens) (UniProt P18054). Nature of the assay: Confirmatory qHTS assay for inhibitors of human arachidonate 12S-lipoxygenase (ALOX12): Round 2. The following applies: purified human 12-LOX, xylenol orange absorbance; series mostly up to 125 µM; activity change, negative = inhibition: at the top concentration. From the text: Assay Provider: Theodore R. Holman Ph.D. University of California, Santa Cruz, California Human lipoxygenase 12hLO is a member of the closely related lipoxygenase family of enzymes which catalyze the site-specific oxidation of arachidonic acid to various hormone precursor molecules and as such is a candidate for drug development in a variety of disease areas, such as cancer and inflammation. Inhibition of 12hLO activity was screened by utilizing arachidonic acid as a substrate. The extent of hydroperoxide product formation was measured by a secondary chromogenic reaction in which xylenol orange (XO, Sigma-Aldrich, cat. number 39,818-7) reacts with the ferric ions produced from the reaction between the hydroperoxide and ferrous ions. The Fe (III)-XO complex is characterized with red-shifted absorbance at 560 nm. A purified preparation of human 12hLO was supplied by Dr. Holman laboratory, University of California, Santa Cruz.
Polyunsaturated fatty acid lipoxygenase ALOX12 (Homo sapiens), sequence (P18054 whole entry, looked up): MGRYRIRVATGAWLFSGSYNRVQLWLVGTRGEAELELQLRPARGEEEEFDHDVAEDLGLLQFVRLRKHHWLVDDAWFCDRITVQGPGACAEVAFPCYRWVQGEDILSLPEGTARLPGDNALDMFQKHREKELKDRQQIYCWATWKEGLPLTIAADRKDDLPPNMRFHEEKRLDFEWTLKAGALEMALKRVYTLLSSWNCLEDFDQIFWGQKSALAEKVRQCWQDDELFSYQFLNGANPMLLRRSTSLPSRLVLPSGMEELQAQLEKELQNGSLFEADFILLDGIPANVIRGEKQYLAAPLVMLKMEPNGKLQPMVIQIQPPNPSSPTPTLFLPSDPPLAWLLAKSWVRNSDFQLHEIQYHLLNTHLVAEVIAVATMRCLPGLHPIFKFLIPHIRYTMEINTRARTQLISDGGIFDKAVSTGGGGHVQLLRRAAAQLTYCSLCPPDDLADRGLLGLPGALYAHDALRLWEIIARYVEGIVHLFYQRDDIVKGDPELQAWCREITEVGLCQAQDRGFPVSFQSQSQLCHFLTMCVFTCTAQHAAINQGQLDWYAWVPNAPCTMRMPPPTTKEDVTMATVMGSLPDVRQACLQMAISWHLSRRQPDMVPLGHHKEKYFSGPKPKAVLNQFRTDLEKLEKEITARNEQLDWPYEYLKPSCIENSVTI
PROTOCOL TABLE SEQUENCE No. (e.g., 1, 2, 3, etc.); […] (e.g., Cells, Incubation, Reagent, etc.); VALUE; DESCRIPTION 1; Enzyme; 3 uL; 150 nM 12hLO enzyme solution dispensed in 1536-well Greiner black, clear bottom plates. 2; Compound; 23 nL; compounds and controls were added. 3; Incubate; 15 min; room temperature. 4; Substrate; 1 uL; 40 uM arachidonic acid (final concentration). 5; Incubate; 30 min; room temperature. 6; Reagent; 4 uL; Fe-XO solution was added to each well. 7; Incubation; 30 min; room temperature 8; Detector; absorbance; Read 1 at 405 nm absorbance using ViewLux (PerkinElmer) CCD imager. 9; Detector; absorbance; Read 2 at 573 nm absorbance using ViewLux (PerkinElmer) CCD imager. NOTES (numbers refer to sequence above) 1; 150 nM 12hLO (final concentration) in buffer solution (25 mM Hepes, 0.01% Triton X-100, pH 7.0) was dispensed in columns 1, 2, 5-48. Column 1 is neutral (100% activity). Buffer only was dispensed in columns 3 and 4 as no enzyme negative controls. The plates were covered with metal lids with gas-exchange holes. 2; Compounds were pin transferred via a Kalypsys Pin Tool (Wako USA) in column 5 - 48. Control compound was transferred in column 2, titration of nordihydroguaiaretic acid (NDGA, Sigma-Aldrich, N5023) with top concentration of 20 mM in DMSO then 1:3 dilution in duplicate. Dilution factor of 23 nL into 4 uL final assay volume. 3; Covered assay plates were incubated for 15 min at room temperature. 4; Substrate was added to start the reaction; 40 uM arachidonic acid (Sigma-Aldrich, St. Louis, MO) was dispensed throughout the plate. 6; Chromogenic detection reagent solution (divalent iron/xylenol orange, Fe-XO) was added to each well: 200 uM xylenol orange, 300 uM ferrous ammonium sulfate prepared freshly in 50 mM sulfuric acid. 8, 9; Two absorbance readouts were obtained at 405 nm and at 573 nm using a ViewLux high-throughput CCD plate imager (PerkinElmer). The 573 to 405 (Read 2 / Read 1) absorbance ratio was used to compute reaction progress.
Background: Quantitative high-throughput screening tests each substance at several concentrations.
In the case of `CC(=O)NC(C)c1cc(Cl)c2cccnc2c1O` (stereo not drawn), the Potency is 6.85 µM (active). Take `O=C(c1cc(C2CC2)nc2c1c(C1CCCN1)nn2-c1ccccc1)N1CCC(F)CC1` (stereo not drawn): the “activity change, negative = inhibition” value was -14.7% (inactive). Regarding `C[C@]1(CO)[C@H]2Cc3sc(NC(=O)c4ccnc(Cl)c4)nc3[C@@H](CC(=O)O)[C@]2(C)CC[C@H]1O`, the “activity change, negative = inhibition” value was -0.718% [at 64.5 µM] (inactive). With `CN1CC(=O)N(C2CCCNCC2)Cc2c(NCc3cccs3)ncnc21` (stereo not drawn), the “activity change, negative = inhibition” value was -21.3% (inactive).

Turning to `CC(C)Nc1oc(-c2cccc3ccccc23)nc1C#N`, the “activity change, negative = inhibition” value is 11.9% [at 64.5 µM] (inactive). In the case of `CCOC(=O)Cn1c(=O)n(-c2ccccc2OC)c2nc(-c3ccccc3F)nc(C(N)=O)c21`, the Potency was 11 µM (active). With `NC(=O)c1cccc(CN2CCC3(CC2)Cc2ccccc2N(C(=O)c2ccc(Cl)cc2)C3)c1`, the Potency was 22.1 µM (active). Consider `CN1CC(=O)N(C2CCCNC2)Cc2c(NCC3CCCCCC3)ncnc21` (stereo not drawn), for which the “activity change, negative = inhibition” value is -26.4% (inactive). On to `CCOc1cccc(CN2CCC3(Cc4ccccc4CNC3=O)C2)c1` (stereo not drawn), for which the “activity change, negative = inhibition” value was -12.7% (inactive).

For the molecule `O=C(N1CCOCC1)N1CCCC1c1nnc2n1CCNC2` (stereo not drawn), the “activity change, negative = inhibition” value is -9.23% (inactive). Turning to `CNC(C)c1ccc(Oc2ccccc2)cc1` (stereo not drawn), the “activity change, negative = inhibition” value was -25.5% (inactive). As to `CCOC(=O)Cn1c(=O)n(-c2ccccc2OC)c2nc(-c3cccc(F)c3)nc(C(N)=O)c21`, the Potency was 4.4 µM (active). For the molecule `N#Cc1ccc(CN2CCn3c(nn(-c4cccc(Cl)c4)c3=O)C2)cc1`, the “activity change, negative = inhibition” value is -26.4% (inactive). On to `C=CCNc1oc(-c2cccc3ccccc23)nc1C#N`, for which the “activity change, negative = inhibition” value was 1.51% [at 64.5 µM] (inactive). Still for that read-out and setting: under `CCc1nc2c(c(-c3ccc(OC)cc3)n1)CCN(Cc1ccc(OC)cc1)CC2` stands -27.7% (inactive). Turning to `O=C(C1CCCC1)N1Cc2ccccc2CC2(CCN(Cc3cccnc3)C2)C1` (stereo not drawn), the “activity change, negative = inhibition” value is -28.9% (inactive). With `Cc1ccc(NC(=O)N2Cc3[nH]cnc3C[C@H]2c2nc(-c3ccc4ccccc4c3)no2)cc1`, the “activity change, negative = inhibition” value was 3.35% [at 64.5 µM] (inactive). Turning to `OCC1CN(Cc2ccc(Cl)cc2)CC12CCNCC2` (stereo not drawn), the “activity change, negative = inhibition” value is -4.83% [at 64.5 µM] (inactive). On the same count and under the same terms, to `O=C(c1ccc(C(F)(F)F)cc1)N1CCC2(CC1)C(=NC1CCCCC1)NC(=O)N2c1cc(F)cc(F)c1` belongs -16.1% (inactive). For `CCn1cc(-c2ccc(C)cc2)cc1C(=O)N1CCN(c2ccccn2)CC1`, the “activity change, negative = inhibition” value is -19.2% [at 64.5 µM] (inactive). With `CN1CCCC2(Cc3ccccc3CN(C(=O)c3ccc(Cl)cc3)C2)C1` (stereo not drawn), the “activity change, negative = inhibition” value was -17.8% (inactive). Turning to `CC(=O)NC(c1ccco1)c1cc(Cl)c2cccnc2c1O` (stereo not drawn), the Potency is 4.85 µM (active). In the case of `O=C(N1CCCCC1)N1CCCC(c2nnc3n2CCNC3)C1` (stereo not drawn), the “activity change, negative = inhibition” value was -7.37% (inactive). Same read-out and setting: to `CC(NC(=O)C1CCN(c2cc(C(F)(F)F)ncn2)CC1)c1ccccc1` (stereo not drawn) belongs 5.14% [at 64.5 µM] (inactive); to `CC[C@@](N)(C(=O)O)c1ccc(C(=O)O)cc1`, 8.94% (inactive); to `Cc1ccc(CN2CCC3(Cc4ccccc4CNC3=O)C2)cc1C` (stereo not drawn), -25.3% (inactive).

As for `O=C(C1CCCC1)N1Cc2ccccc2CC2(CCN(Cc3ccncc3)C2)C1` (stereo not drawn), the “activity change, negative = inhibition” value was -11.8% (inactive). Take `O=C(c1ccc(Cl)cc1)N1CC2(CCN(Cc3ccc(Cl)cc3)C2)Cc2ccccc21` (stereo not drawn): the Potency is 1.56 µM (active). With `CN(C)CCCC(=O)N1Cc2ccccc2CC2(CCCCN2CC2CCNCC2)C1` (stereo not drawn), the “activity change, negative = inhibition” value was -14.8% (inactive). Take `O=C(c1cc(C2CC2)nc2onc(C3CCCN3)c12)N1CCC(F)CC1` (stereo not drawn): the “activity change, negative = inhibition” value was -12.7% (inactive). On to `O=C(N1CCCC1)N1CCN(c2ccc(Cl)nn2)C(=O)C1`, for which the “activity change, negative = inhibition” value was -25.5% (inactive).

Regarding `O=C(O)CCC(=O)N1Cc2ccccc2CC2(CCCN2CC2CCNC2)C1` (stereo not drawn), the “activity change, negative = inhibition” value is -22.5% (inactive).

Turning to `O=C(CCC[C@H]1NC[C@@H]2CC1CN(Cc1ccccc1)C2)NCc1ccc(F)cc1`, the “activity change, negative = inhibition” value was -6.95% [at 64.5 µM] (inactive).

As to `CNc1nnc(-c2cccc3ccccc23)s1`, the “activity change, negative = inhibition” value is 1.24% [at 64.5 µM] (inactive).

In the case of `COCc1cc(C[C@@H]2CC[C@H](O)[C@@H](CNC(=O)NC(C)C)O2)no1`, the “activity change, negative = inhibition” value was -10.6% [at 64.5 µM] (inactive). In the case of `CN1CCC(C(=O)N2Cc3ccccc3OC3(CCN(C(=O)N(C)C)CC3)C2)CC1`, the “activity change, negative = inhibition” value is -22.8% (inactive). In the case of `OC1(CN2CCN(c3nccs3)CC2)CCCNC1` (stereo not drawn), the “activity change, negative = inhibition” value is -6.16% [at 64.5 µM] (inactive). With `Cc1cc(C)cc(CN2CCC3(Cc4ccccc4CNC3=O)C2)c1` (stereo not drawn), the “activity change, negative = inhibition” value was -13.7% (inactive). Consider `CCOc1ccc(CN2CCC3(Cc4ccccc4CNC3=O)C2)cc1` (stereo not drawn), for which the “activity change, negative = inhibition” value is -18.2% (inactive). The same measure, in the same setting: under `CNCc1ccccc1Cl` stands -9.03% [at 233 µM] (inactive). For the molecule `COc1ccc(-c2cc(-c3cccc(CO)c3)cn3cncc23)cc1`, the Potency is 28.2 µM (active). Consider `COc1ccc(-c2noc([C@@H]3Cc4nc[nH]c4CN3C(=O)NC3CCCCC3)n2)cc1`, for which the Potency was 10 µM (active). In the case of `CC(=O)NCCC(=O)N1Cc2ccccc2CC2(CCCN2CC2CCNCC2)C1` (stereo not drawn), the “activity change, negative = inhibition” value is -18% (inactive).

In the case of `Cc1cccc(CN2CCN(Cc3nc(-c4ccco4)oc3C)C(C)C2=O)c1` (stereo not drawn), the “activity change, negative = inhibition” value was -7.87% [at 64.5 µM] (inactive). Turning to `O=C1NCc2ccccc2CC12CCN(Cc1cc(O)cc(O)c1)C2` (stereo not drawn), the “activity change, negative = inhibition” value was -15% (inactive). Still for that read-out and setting: to `CN1CC(=O)N(C2CNC2)Cc2c(NC3CC3)ncnc21` belongs 5.35% (inactive). For the molecule `COc1ccc(OC2CN(Cc3cccc4ccccc34)C2)cc1`, the “activity change, negative = inhibition” value is -3.44% (inactive). With `COC(=O)[C@@H]1Cc2nc[nH]c2CN1C1CCOCC1`, the “activity change, negative = inhibition” value is 10.7% [at 233 µM] (inactive).

On to `Cn1nc(C2CCCN2)c2c(C(=O)NCc3ccc(F)cc3)cc(C3CC3)nc21` (stereo not drawn), for which the “activity change, negative = inhibition” value was -19.8% (inactive). On to `COC(=O)[C@H](c1ccccc1Cl)N1CCc2sccc2C1`, for which the “activity change, negative = inhibition” value was -3.69% (inactive). `O=C(c1cc(-c2ccco2)nn1-c1cccc(Cl)c1)N1CCCCC1`: the Potency is 9.68 µM (active). For `CC(=O)N1Cc2ccccc2OC2(CCN([S+](C)(=O)[O-])CC2)C1`, the “activity change, negative = inhibition” value was -1.67% (inactive). In the case of `CCCCc1ncc(-c2nccn2C2CCNC2)[nH]1` (stereo not drawn), the “activity change, negative = inhibition” value was 21.1% [at 64.5 µM] (inactive).

Values taken from PubChem BioAssay AID1671189 (National Center for Advancing Translational Sciences (NCATS), 2021).
